Assay [1] is described as follows: circadian clock period modulators, cell-based, LOPAC library, luminescence reporter (AID 2774; call rule not given here;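 note: values are relative to mean of DMSO wells on each plate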). As to conditions: circadian reporter cells, at 7 µM, actives lie on both sides.
Assay [2] deals with Hepatitis C virus NS3 helicase. The assay can be described thus: HCV NS3 helicase inhibitors, primary screen, biochemical, fluorescence polarization, LOPAC1280 library (AID 687035; in the data active = inhibition above about 37%). The settings on record: Purified HCV NS3 helicase, Cy5-dT15 ssDNA binding fluorescence polarization; hits give high values; concentration not given here.
Assay [3] in a line: Cy5 fluorescence quenching or enhancement artefacts, artefact control for HCV NS3 helicase inhibitor project, biochemical, LOPAC1280 (AID 687037; call rule not given here). The settings on record: Cy5-DNA-NS3h complex fluorescence interference counterscreen. In general terms: Counterscreens check selectivity or assay interference.
The target in assay [4] is Single-stranded DNA-binding protein (Escherichia coli (strain K12)) (UniProt P0AGE0). As to the kind of experiment: E. coli SSB displacement from DNA, counter-screen for HCV NS3 helicase inhibitor project, biochemical, fluorescence polarization, NIH Clinical Collection (AID 743271; in the data active = inhibition above about 28%). As to conditions: hits give high values, concentration not given here.
Assay [5] can be described thus: fluorescence interference in NS3h assay format, artefact control for HCV NS3 helicase inhibitor project, biochemical, NIH Clinical Collection (AID 743272; call rule not given here;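 note: HCV NS3 helicase with a Cy5 labelled single stranded DNA probe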). The settings on record: fluorescence interference counterscreen, hits give low values.
A short description of assay [6]: modulation of C. elegans fzo-1 (AID 1259413; call rule not given here;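 note: fzo-1 mutant C. elegans worms in liquid wells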). The settings on record: C. elegans fzo-1 modulator screen, mean read-out; hits give high values.
Assay [7] in a line: phospholipid biosynthesis inhibitors in animal cells, primary screen, cell-based, LOPAC library, screen 4 (AID 1347384; call rule not given here). As to conditions: phospholipid biosynthesis inhibition screen, at 10 µM.
The test system of assay [8] is F380Y. The assay can be described thus: modulators of BK channel variants, profiling panel, selectivity assay, cell-based, U2OS BacMam, thallium flux, beta subunits (AID 1259406).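 Note: initial slope of Thallos dye fluorescence rise after thallium is added; log ratio against the mean of 0.3% DMSO vehicle wells on the same plate.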 As to conditions: at 30 µM.
For assay [9], the system named is F380Y/beta1. The description is as above. The settings on record: at 30 µM.
Assay [10] deals with F380Y/beta2Delta. The assay is described as above. The settings on record: at 30 µM.
In assay [11] the test system is F380Y/beta4. The description is as above. The settings on record: at 30 µM.
The target in assay [12] is Calcium-activated potassium channel subunit alpha-1 (Homo sapiens) + Leucine-rich repeat-containing protein 26 (Homo sapiens) (UniProt Q12791+Q2I0M4). The assay is described as above. The settings on record: F380Y/Slo1WT/gamma1, at 30 µM.
Chain of Calcium-activated potassium channel subunit alpha-1 (Homo sapiens) + Leucine-rich repeat-containing protein 26 (Homo sapiens) (Q2I0M4 whole entry, looked up, one chain of several): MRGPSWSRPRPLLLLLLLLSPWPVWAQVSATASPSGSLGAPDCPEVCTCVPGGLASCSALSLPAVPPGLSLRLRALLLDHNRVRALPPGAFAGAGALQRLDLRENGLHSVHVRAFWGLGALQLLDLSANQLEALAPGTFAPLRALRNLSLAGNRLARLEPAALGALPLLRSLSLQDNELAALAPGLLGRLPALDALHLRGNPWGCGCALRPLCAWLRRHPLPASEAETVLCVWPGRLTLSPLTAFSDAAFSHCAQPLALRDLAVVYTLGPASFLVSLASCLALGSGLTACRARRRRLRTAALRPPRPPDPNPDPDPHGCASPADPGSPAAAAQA
Assay [13] deals with R275C. The description is as above. As to conditions: at 30 µM.
The subject of assay [14] is R275C/beta1. The description is as above. As to conditions: at 30 µM.
For assay [15], the system named is R275C/beta2Delta. The description is as above. As to conditions: at 30 µM.
The subject of assay [16] is R275C/beta4. The assay is described as above. As to conditions: at 30 µM.
Assay [17] concerns R275C/Slo1WT/beta2. Described as above. As to conditions: at 30 µM.
A short description of assay [18]: growth inhibition of DIPG glioma cells, dose response, cell-based, SU-DIPG-XIII, MIPE4.0, CellTiter-Glo, qHTS (AID 1347061; cut-off not given, nearly all actives have AC50 up to about 37 µM;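 note: cells exposed to compound for 48 hours before readout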). As to conditions: SU-DIPG-XIII viability, CellTiter-Glo ATP luminescence.
Assay [19] in a line: growth inhibition of DIPG glioma cells, dose response, cell-based, JHH-DIPG-1, MIPE4.0, CellTiter-Glo, qHTS (AID 1347062; cut-off not given, nearly all actives have AC50 up to about 27 µM). As to conditions: JHH-DIPG-1 viability, CellTiter-Glo ATP luminescence. On the technique in general: In ATP-based viability assays light output follows the ATP content of the culture.
A short description of assay [20]: growth inhibition of DIPG glioma cells, dose response, cell-based, SU-DIPG-IV, MIPE4.0, CellTiter-Glo, qHTS (AID 1347063; cut-off not given, nearly all actives have AC50 up to about 30 µM;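 note: compound exposure lasted 48 hours before the viability readout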). As to conditions: SU-DIPG-IV viability, CellTiter-Glo ATP luminescence.

A number with no mark means an inactive call. Results filed as inconclusive are left out. The source made the active and inactive calls.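 Rule for the calls, unless noted: active = thallium flux through the channel raised or lowered by more than 3 SD from vehicle-only wells, actives on both sides; inactive = the rest.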

Regarding `CC(C)NCC(O)COc1cccc2ccccc12` (stereo not given), in [1], the period change was -0.115 h. Moreover, the inhibition in assay [2] was -4%; in assay [4], 2.57%. The fluorescence ratio (interference) in assay [3] is 1. Besides, the fluorescence ratio in assay [5] was 0.93. Besides, in assay [6], the mean signal is 249. Further, the result in assay [7] was inactive. The log fold change Tl+ flux in [8] was 0.0569; in assay [9] it was -0.00888; in assay [10], 0.058; in assay [11], 0.0503; in assay [12] it was -0.019; in assay [13] it was -0.0109. For the same compound, the log fold change Tl+ flux in assay [14] was 0.0491; in [15] it was 0.188 (active); in [16], 0.00549; in assay [17], -0.0153.

As to `CS(=O)(=O)c1ccc(C2=C(c3ccccc3)C(=O)OC2)cc1`, in assay [4], the inhibition was 1.44%. Moreover, the fluorescence ratio in assay [5] was 0.97. In addition, in assay [6], the mean signal was 215. In addition, the result in assay [18], in [19] and in assay [20] was inactive. Besides, the log fold change Tl+ flux was 0.0227 in [8]; 0.00163 in assay [9]; 0.00326 in assay [10]; -0.000569 in assay [11]; 0.022 in assay [12]; -0.068 in [13]. Besides, the log fold change Tl+ flux in assay [14] is 0.023; in assay [15] it was 0.00437; in [16], 0.00682; in [17] it was 0.00403.

As for `C[N+]1(C)CCCC(OC(=O)C(O)(c2ccccc2)c2ccccc2)C1` (stereo not given), in assay [4], the inhibition was -3.53%. Further, the fluorescence ratio in [5] is 0.96. For the same compound, the mean signal in assay [6] is 266. The log fold change Tl+ flux in [8] is 0.00904; in [9], -0.0251; in assay [10] it was -0.0376; in [11] it was 0.0149; in assay [12] it was -0.0154; in assay [13] it was 0.00512. The log fold change Tl+ flux in assay [14] was 0.0318; in assay [15], -0.0151; in assay [16] it was 0.0435; in assay [17] it was 0.0306.

Consider `CC(=O)OCC(=O)[C@@]1(O)CC[C@H]2[C@@H]3C[C@H](C)C4=CC(=O)C=C[C@]4(C)[C@H]3[C@@H](O)C[C@@]21C`, for which the inhibition in [4] was 0.29%. Moreover, in assay [5], the fluorescence ratio was 0.99. In addition, the mean signal in [6] was 251. The log fold change Tl+ flux is 0.0243 in [8]; 0.0602 in assay [9]; 0.0726 in [10]; 0.0393 in assay [11]; 0.0089 in assay [12]; 0.0193 in [13]. The log fold change Tl+ flux in assay [14] is 0.0544; in [15] it was 0.0284; in assay [16] it was 0.0801; in assay [17], 0.0333.

`CN1CCN(CC/C=C2/c3ccccc3Sc3ccc(S(=O)(=O)N(C)C)cc32)CC1`: the period change in assay [1] is 0.09 h. Besides, the mean signal in assay [6] was 215.

As for `CC1(C)S[C@@H]2[C@H](NC(=O)[C@H](N)c3ccc(O)cc3)C(=O)N2[C@H]1C(=O)O`, the inhibition in assay [4] was 7.91%. Besides, the fluorescence ratio in assay [5] was 1. In addition, in assay [6], the mean signal was 239. In addition, the log fold change Tl+ flux was -0.0516 in assay [8]; 0.0448 in assay [9]; -0.0816 (active) in assay [10]; -0.0174 in [11]; 0.0259 in [12]; 0.00882 in assay [13]. Further, the log fold change Tl+ flux was 0.0045 in assay [14], -0.0233 in assay [15], 0.0282 in assay [16] and 0.0404 in [17].

Turning to `CC1(C)SC2C(NC(=O)COc3ccccc3)C(=O)N2C1C(=O)O` (stereo not given), in assay [4], the inhibition is -5.05%. In addition, in [5], the fluorescence ratio is 1.01. The mean signal in [6] was 260. Besides, the log fold change Tl+ flux was -0.00633 in [8]; 0.027 in assay [9]; 0.0322 in assay [10]; -0.00549 in assay [11]; -0.0109 in assay [12]; 0.00635 in assay [13]. In addition, the log fold change Tl+ flux in assay [14] was 0.0123; in [15], -0.0109; in assay [16] it was 0.0174; in [17], 0.0607.

As for `CC(=O)O[C@]1(C(C)=O)CC[C@H]2[C@@H]3C[C@H](C)C4=CC(=O)CC[C@]4(C)[C@H]3CC[C@@]21C`, in [4], the inhibition was -0.48%. The fluorescence ratio in [5] was 0.97. For the same compound, in assay [6], the mean signal was 251. Further, the compound was called inactive in [19] and in assay [20]. Moreover, the log fold change Tl+ flux in assay [8] is -0.0294; in assay [9], 0.0192; in [10], -0.0667; in [11], -0.000109; in assay [12], -0.0359; in [13] it was -0.0267. Further, the log fold change Tl+ flux is 0.0157 in assay [14], 0.0115 in assay [15], 0.0252 in [16] and 0.0102 in assay [17].

For `CN(C)CCC(c1ccc(Cl)cc1)c1ccccn1` (stereo not given), the period change in assay [1] was -0.5 h. Also, the figures for the inhibition in assay [2] and in assay [4] were -6% and -3.95%, respectively. Besides, the fluorescence ratio (interference) in [3] is 0.9. In assay [5], the fluorescence ratio is 1.02. In addition, the mean signal in [6] is 225. Further, the call in assay [7] was inactive. Moreover, the log fold change Tl+ flux in assay [8] was 0.0819; in assay [9], -0.0189; in assay [10] it was 0.0184; in assay [11], 0.0511; in assay [12], -0.0284; in [13], -0.059. Moreover, the log fold change Tl+ flux in [14] is 0.0906 (active); in [15] it was 0.0118; in assay [16] it was 0.0326; in [17], 0.0403.

As to `O=C(O[C@@H]1Cc2c(O)cc(O)cc2O[C@@H]1c1cc(O)c(O)c(O)c1)c1cc(O)c(O)c(O)c1`, the inhibition in assay [4] is 32.2% (active). For the same compound, in [5], the fluorescence ratio is 0.8 (active). In addition, the mean signal in [6] is 222.

With `C=CC1=C(C(=O)O)N2C(=O)[C@@H](NC(=O)/C(=N\O)c3csc(N)n3)[C@H]2SC1` (stereo in doubt), the mean signal in [6] was 293. Moreover, the outcome in [19] and in assay [20] was inactive.

A word on the inhibition: it is the relative decrease from the control value, in per cent.
